The supplement of paper PMC11417369
The full ranking holds about 25,000 sequences; the median of “ln(normalized median fluorescence intensity)” is about 7.1, and the highest 2% start at about 10. Many of the other results were omitted from the sample, so the highest values are more common in it than they were.

These sequences were tested on PfSIP2 AP2 domain 1 (GST-tagged) (assay: gcPBM binding intensity (ln(normalized median fluorescence intensity)); higher = stronger DNA binding).
Outline: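 An Agilent 4 × 180k array of primer-extended double-stranded 36-bp intergenic genomic probes, with negative controls, was incubated for 1 h with GST-tagged P. falciparum DNA-binding domains expressed in E. coli. Alexa488 anti-GST antibody detected bound protein, scanned at 488 nm. Binding intensity is the highest Masliner-normalised natural-log median intensity across replicate spots of either probe orientation.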

Sequence | gcPBM binding intensity (ln)
CAGTTGTTAATTTGTGTGCACCAAATATTATACATA | 11.2
ACGAAAAGATATATATGTACATATATTAAAAAAAAA [XGTACX_site1517] | 7.01
ATATATAACGGGCACACACACATTTACGTATGAATA [CACACA_site1833] | 7.39
TTCTTTTCTCTTTTAATCATATTATATAAATGAATA [CACACA_negctrl_site820] | 7.29
AATATATACCAACATAAATATATATATATATATATA [TGCATGCA_negctrl_site334] | 9.89
ATATGACATAAAACATGTACATGTTCATAAATATAT [XGTACX_site1923] | 7.07
ATACATATAGGATGCACACATAATTCAAATACAATA [CACACA_site651] | 7.73
TATATAACATATAACACACATACTTAGTATTACATA [CACACA_site3099] | 7
ATTCATTTACCAATGGTGCAATATATTTTTATAATG | 10.3
GGTATATATTCTATCACACATATTTCCATGAAAATA [CACACA_site4728] | 7.29
GAAATTTTTAATGTGGTGCACAGGAAATTTTTTCTT | 11
GGAAAAAGAAATTAATGTACATGTGGATGTATGAGG [XGTACX_site5468] | 7.25
AATAAATTGAAACACACACACACATATATATATATA [CACACA_site848] | 9.2
AAATGAATTTAACAATGTACACATATATTATAAATA [XGTACX_site1449] | 7.13
TATGTTTACATATACGTGCACATGAATGTATACATT [GTGCAC_site9894] | 9.69
TTTTTTTTTTGATGTTGTACATATATATTATATATA [XGTACX_site6377] | 7.17
AAATATATTTTACATTGTACATGAATAAACTATAAA [XGTACX_site2080] | 7.05
CCTAATTTTATTAGGGTGCATTTTTAGTTAAATATA | 11.2
ATAAAAAGGAGACACACACACACACGCATATTTATA [CACACA_site6551] | 7.08
CATAATATGTGGACTTTACACACTTGTTTTAAAATT [CACACA_site819] | 6.87
ATTATATATATTTATGCACACAAAATATATTATATA [CACACA_site9244] | 7.56

Sequence | gcPBM binding intensity (ln)
TATCTTATAAACTCTGCACACATAATATATTAAATG [CACACA_site8587] | 9.1
TTAATCCACAGACACACACACACAAAATAAAATACA [CACACA_site244] | 7.22
AAAAAAAAAAAAAACACACACATGCACATCATATTA [CACACA_site4467] | 7.43
ACTGCGTTTTTACACGCGCACTGCAATGAACAATAT | 8.05
AACTTTTTACAAACAGGTACGCATATATATATATAT [XGTACX_site5081] | 8.9
TTTTGTTACTTTTATGTGCACTTATAAAACGAACTA [GTGCAC_site9551] | 10.3
TTTGTATAGTTGTAGGTGCATATCATTTTTAAATGT [GTGCAC_site9708] | 10.4
TAATATGAAATGTGTACACACGCACCCACAAAAAAA [CACACA_site8949] | 10.7
GCTATTTATTTATATTGTACTTTTTTTTTTTTTTTT [XGTACX_site3624] | 7.67
TTATATAATTTAATAGTGCAATTATATTAATTTTTC | 7.73
AAATAATAAAGTATAACACACATATTTATTTATATA [CACACA_site7822] | 6.73
ACATGTTCATAATTTTGTACATATTTTTATGAACAT [XGTACX_site3976] | 7.12
TAAAATTTAAAATATACACACAAAAAGTTATTACAA [CACACA_site4080] | 6.93
TATATATATATATAGGTGCAATATTGAAAAAATATC [GTGCAC_site9535] | 9.82
ACATTAAGACACATTGCACACGTGCACCCATAGAAA [CACACA_site8029] | 12
AAGGATTACAAAAAAAGTACAAATGGATTTTTTCCC [XGTACX_site8905] | 6.84
CACCCATAAATATACACACGCACAACACAAAATAAA [CACACA_site2903] | 7.52
CAAAAGGATAGGCACACACACACACCCATATATATA [CACACA_site2199] | 7.55
TTTTTGTTACCTATTGTGCACTTCATATAAATTAAA | 10.8
TATGATACATAAATATGTACGTATAATATATATTTA [XGTACX_site7002] | 6.96
TTAAAAGTAAGCAAAGTGCATATAACAAAAGTAAAG | 8.19

Sequence | gcPBM binding intensity (ln)
TTAACGCTTATTTTTTGTACTTATTTTATTTTAAAT [XGTACX_site3977] | 7.22
TATAATGTATGTAGTGCACACCTCTATAATATATTA [CACACA_site8560] | 10.3
TTGATTACACTGAAGTGTACATATATATATATATAT [XGTACX_site3532] | 9.07
TAATTATTTTAAAAAGTGCATTAAAAGATATTAAAT [GTGCAC_site9694] | 8.22
TTTGTTTGGTTTTGGTGTACTTTTTTTTTTTTTTCT [XGTACX_site2050] | 7.16
AAAAAAAAAGATCACACACACATAAATATAAACAAA [CACACA_site5285] | 6.92
TGAATATTCATATGCACACAAATTAATATACATAAT [CACACA_site442] | 7.03
TTTATTTTATCATTTGCACACGCACGCCCACATAAA [CACACA_site353] | 7.85
TACACCCATAGACACACACACACGCATAAAAAAAAA [CACACA_site8428] | 7.55
ATGGGGAATAATGAATGTACACAAATAAAAAGTTGG [XGTACX_site4015] | 7.13
ATAATTTCAATATTTAATATCATATATATATATTTT [GTGCAC_negctrl_site713] | 6.94
AAAATACGAATATAAACATGCACCATATAGAACAAA [TGCATGCA_site925] | 10.7
CCTTTCCTTTTATAAGTGCATATAACAAATGTATAC [GTGCAC_site9872] | 8.88
TATAATAATATTTATTGTACAATTAGTTTAATTCAT [XGTACX_site272] | 7.08
GACAATATTAAAACATGTACATGCATTTTATGAATA [XGTACX_site553] | 7.05
CACCTCAATATTCACATACACACAATATCATCGAAG [CACACA_site1675] | 7.33
TATATCTGTTTATATTGTACACATATATATATATAT [XGTACX_site714] | 9.28
TACGTTATATACAACTGTACTTGGATAATTATTAAC [XGTACX_site5614] | 7.13
TTATTTACTTATTGCACACATATAAAATATATTTAT [CACACA_site3101] | 7.74
TTTTCAATATATTAATGTACGAATACGCAAATAAGA [XGTACX_site1613] | 7.23
